Here are results for 35 molecules from PubChem BioAssay.

Values without a mark were called inactive. Calls of active or inactive are those of the source.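 The calls were made as follows, unless noted: active = mean inhibition above 46.5%, the solvent-only control mean plus 3 SD; inactive = the rest.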

A word on the inhibition: it is the drop in the measured response relative to a control, in per cent.

For experiment [1], the system named is transactivating tegument protein VP16 (Human herpesvirus 1). The experiment can be described thus: compounds suppressing VP16-driven luciferase signal – cell-based, luminescence, single concentration, counter-screen for SRC2 inhibitor project (AID 652007; in the data active = inhibition above about 36%). Conditions: cell-based VP16 transactivation luciferase reporter, at 8.9 µM, hits give high values. (Counterscreens check selectivity or assay interference.)

The target of experiment [2] is Nuclear receptor coactivator 2 (Homo sapiens) (UniProt Q15596). The experiment can be described thus: inhibition of GAL4-SRC2 driven luciferase expression – cell-based, luminescence, HEK293, triplicate, confirmation (AID 652008).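 Also: 0% = DMSO-treated cells and 100% = Gossypol at 36 µM.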 To be noted: HEK293 GAL4-SRC2 luciferase reporter, at 8.9 µM, hits give high values. A general note: Reporter assays use an easily measured gene product as a stand-in for the process of interest.
Nuclear receptor coactivator 2 (Homo sapiens), sequence (Q15596 whole entry, looked up, the tested form may be a part): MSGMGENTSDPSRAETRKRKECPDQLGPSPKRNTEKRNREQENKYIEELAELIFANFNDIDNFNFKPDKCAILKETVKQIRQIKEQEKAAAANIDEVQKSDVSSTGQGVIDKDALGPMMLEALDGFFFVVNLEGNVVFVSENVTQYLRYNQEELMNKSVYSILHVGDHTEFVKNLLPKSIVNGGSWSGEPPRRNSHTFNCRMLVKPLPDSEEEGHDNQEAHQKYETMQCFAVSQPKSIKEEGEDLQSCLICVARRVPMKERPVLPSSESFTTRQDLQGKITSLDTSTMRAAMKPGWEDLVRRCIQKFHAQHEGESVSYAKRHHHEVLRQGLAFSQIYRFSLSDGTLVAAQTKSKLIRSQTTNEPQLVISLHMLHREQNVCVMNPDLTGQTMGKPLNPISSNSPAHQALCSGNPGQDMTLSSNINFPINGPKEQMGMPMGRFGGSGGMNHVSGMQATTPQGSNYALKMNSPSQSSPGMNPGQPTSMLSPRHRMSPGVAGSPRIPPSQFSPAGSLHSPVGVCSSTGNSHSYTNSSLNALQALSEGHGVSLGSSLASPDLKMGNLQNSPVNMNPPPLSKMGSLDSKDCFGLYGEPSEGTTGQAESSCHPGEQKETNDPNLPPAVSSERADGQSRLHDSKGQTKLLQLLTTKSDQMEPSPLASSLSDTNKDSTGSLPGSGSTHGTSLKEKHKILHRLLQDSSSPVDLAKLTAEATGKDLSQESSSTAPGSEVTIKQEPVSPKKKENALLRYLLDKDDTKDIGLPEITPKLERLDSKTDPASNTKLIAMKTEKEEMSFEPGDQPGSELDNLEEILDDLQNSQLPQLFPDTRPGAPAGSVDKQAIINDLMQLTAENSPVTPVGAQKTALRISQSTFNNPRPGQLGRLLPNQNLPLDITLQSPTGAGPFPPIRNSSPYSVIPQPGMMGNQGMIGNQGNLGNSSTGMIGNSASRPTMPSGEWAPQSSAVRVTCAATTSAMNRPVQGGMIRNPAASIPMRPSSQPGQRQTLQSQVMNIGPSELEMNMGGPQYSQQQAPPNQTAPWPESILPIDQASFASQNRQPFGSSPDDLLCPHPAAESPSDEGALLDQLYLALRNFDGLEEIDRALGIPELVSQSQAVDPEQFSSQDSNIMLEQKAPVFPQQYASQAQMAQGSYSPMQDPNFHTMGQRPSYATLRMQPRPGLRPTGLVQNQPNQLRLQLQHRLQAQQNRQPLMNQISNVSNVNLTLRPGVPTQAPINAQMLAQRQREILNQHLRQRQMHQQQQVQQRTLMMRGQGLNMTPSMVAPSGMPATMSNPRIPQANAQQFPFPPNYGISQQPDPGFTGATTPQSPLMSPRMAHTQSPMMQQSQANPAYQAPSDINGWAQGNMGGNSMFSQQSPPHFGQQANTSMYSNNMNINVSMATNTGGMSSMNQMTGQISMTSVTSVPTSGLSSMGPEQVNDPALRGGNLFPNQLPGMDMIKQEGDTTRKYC

Take `O=C(CCl)Nc1ccc(C(=O)NCC2COc3ccccc3O2)cc1` (stereo not given): the inhibition in experiment [1] was 71.2% (active); in experiment [2], 39.9%.

In the case of `O=C(CCCSc1nc2ccccc2s1)NC1=NCCS1`, the inhibition in experiment [1] is 27.1%; in experiment [2], 20.4%.

Regarding `c1ccc(CCNc2ncnc3scc(C4COc5ccccc5O4)c23)cc1` (stereo not given), the inhibition is -8.4% in experiment [1] and -10.3% in experiment [2].

`Cc1ccc(S(=O)(=O)N2[C@@H](c3ccc4c(c3)OCO4)C(C(=O)O)=C[C@H]2C(C)(C)C)cc1`: the inhibition in experiment [1] is -12.9%; in experiment [2], 1.95%.

Consider `O=C(CNC(=O)c1ccc2c(c1)OCO2)Nc1cccc(Br)c1`, for which the inhibition in experiment [1] is -13.8%; in experiment [2], -16.3%.

For `NNC(=O)COc1ccc(-c2nccc(-c3ccc(F)cc3)n2)cc1`, the figures for the inhibition in experiment [1] and in experiment [2] were -14.6% and 32.3%, respectively.

Consider `CCS(=O)(=O)c1ncc(Cl)c(C(=O)Nc2ccc(C)cc2)n1`, for which the inhibition in experiment [1] was 1.43%; in experiment [2], 0.68%.

For the molecule `O=C(O)CCSc1nnc(-c2ccc3c(c2)OCO3)o1`, the figures for the inhibition in experiment [1] and in experiment [2] were 45.9% (active) and 60.7% (active), respectively.

For `CC(C)CNC(=O)COC(=O)c1c2c(nc3ccccc13)CCC2`, the inhibition is 9.25% in experiment [1] and 11.4% in experiment [2].

On to `Cc1ccc(C)c(NC(=O)COc2coc(CN3CCc4ccccc4C3)cc2=O)c1`, for which the inhibition in experiment [1] was -2.11%; in experiment [2], 22.7%.

For `CCC(C)[C@H](NC(=O)C1CC(=O)N(c2ccc(OC)cc2)C1)C(=O)N1CCCCC1` (stereo not given in full), the values for the inhibition in experiment [1] and in experiment [2] were 6.37% and 10.3%, respectively.

Regarding `CCCC1=Nc2cc(C(=O)NCCCOCC)ccc2Sc2ccccc21`, the inhibition in experiment [1] is -2.83%; in experiment [2], 15.5%.

Consider `O=C(CCCCl)NC(=S)Nc1cc(C(F)(F)F)ccc1N1CCOCC1`, for which the values for the inhibition in experiment [1] and in experiment [2] were -12.4% and -9.88%, respectively.

For the molecule `O=C1NC(Cc2ccc(O)cc2)c2nc3cc(Cl)ccc3c(=O)n2-c2ncccc21` (stereo not given), the figures for the inhibition in experiment [1] and in experiment [2] were -1.01% and -15.2%, respectively.

Take `CC(=C\c1ccccc1)/C=C1/SC(=S)N(CCCC(=O)O)C1=O`: the inhibition is 78.9% (active) in experiment [1] and 79.2% (active) in experiment [2].

Take `Cc1cc(Nc2ccccc2)n(C(=O)c2ccc(N)cc2)n1`: the figures for the inhibition in experiment [1] and in experiment [2] were -71.3% and 0.44%, respectively.

`O=C(O)CCC(=O)Nc1ccc(C(=O)OC2CCCCC2)cc1`: the inhibition is 11.1% in experiment [1] and 29.4% in experiment [2].

In the case of `CC(C)c1cc(CNC(=O)c2ccc(OC3CCN(Cc4ccccn4)CC3)cc2)on1`, the inhibition in experiment [1] was -9.72%; in experiment [2], 11.8%.

Turning to `O=C(c1cc2sccc2n1Cc1ccc(F)cc1)N1CCN(c2nc3ccccc3s2)CC1`, the results for the inhibition in experiment [1] and in experiment [2] were 6.21% and 36.9%, respectively.

For `COc1ccc(OC)c(NC(=O)C(C)OC(=O)c2cc3ccccc3[nH]2)c1` (stereo not given), the values for the inhibition in experiment [1] and in experiment [2] were -2.68% and 17.6%, respectively.

For the molecule `O=[N+]([O-])c1ccc(Sc2nnnn2-c2ccccc2)nc1`, the figures for the inhibition in experiment [1] and in experiment [2] were 12.5% and 40.7%, respectively.

In the case of `O=C1C(N2CCOCC2)=C(n2nnc3ccccc32)C(=O)c2ccccc21`, the inhibition in experiment [1] was 43.9% (active); in experiment [2] it was 34.6%.

Consider `O=C(CCl)N(c1ccccc1)c1ccccc1`, for which the inhibition was 9.78% in experiment [1] and 44.2% in experiment [2].

Consider `CCOc1ccc(NC(=S)NC(=O)/C=C/c2ccc(OC)cc2)c([N+](=O)[O-])c1`, for which the inhibition is -22.3% in experiment [1] and -19.4% in experiment [2].

In the case of `COc1cc(/C=C2\CC/C(=C\c3cc(OC)c(O)c(OC)c3)C2=O)cc(OC)c1O`, the inhibition in experiment [1] is -70.7%; in experiment [2], -13%.

For `Cc1csc(NC(=O)CSc2ccc([N+](=O)[O-])cn2)n1`, the inhibition in experiment [1] is -0.96%; in experiment [2] it was -30.9%.

`CC(=O)c1ccc(OC2(C)CCN(Cc3ccc(OC(F)(F)F)cc3)C2)cc1` (stereo not given): the inhibition is -12.4% in experiment [1] and -13.5% in experiment [2].

As to `CC(Sc1nnc(CN2CCCC2)n1Cc1ccccc1)C(=O)Nc1ccc(F)cc1` (stereo not given), the inhibition in experiment [1] was 1.17%; in experiment [2] it was -5.19%.

Regarding `CCOc1cc(/C=C/C(=O)c2ccc3c(c2)OCCO3)ccc1OCC(=O)N(C)C`, the inhibition was 2.55% in experiment [1] and 16.2% in experiment [2].

Regarding `Cc1nc(S(=O)(=O)N(C)c2ccccc2)c(C#N)c(C)c1Cl`, the inhibition in experiment [1] is 3.59%; in experiment [2] it was 40.9%.

As to `COc1ccc(CNCCNC(=O)c2cccs2)c(OC)c1OC`, the inhibition in experiment [1] was 8.76%; in experiment [2], 9.01%.

As to `Cc1cc(OCC(=O)Nc2ccncc2)cc(C)c1Cl`, the figures for the inhibition in experiment [1] and in experiment [2] were 4.55% and 11.3%, respectively.

Regarding `Cc1nc2cc(-c3ccccc3)nn2c(C)c1CCC(=O)N1CCN(c2ccccc2)CC1`, the figures for the inhibition in experiment [1] and in experiment [2] were 3.67% and 52.6% (active), respectively.

`CCOC(=O)c1c(C)nn(-c2ccc(NC(=O)c3c(C)noc3C)cc2)c1C`: the inhibition in experiment [1] is 11.6%; in experiment [2] it was 52.8% (active).

With `COc1cc(C(O)c2nc(-c3ccncc3)cs2)ccc1F` (stereo not given), the inhibition was 4.64% in experiment [1] and 20.8% in experiment [2].
